An excerpt weighted towards active compounds, which were near 3.2% of everything screened.
ANO1 activ: activates or potentiates the mouse TMEM16A chloride channel; Q8BHY3; AID 623877; HEK293 TMEM16A/YFP-H148Q/I152L, iodide quench fluorescence; hits give low values; B-score at 10 µM; hit rate 0.3% among 340,000;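 active = fluorescence-ratio B-score plate-corrected deviation score at least 3 library SD below zero, with starting fluorescence score within 5 deviations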;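 also: channel opened by trigger with iodide after compound preincubation; score built on the fluorescence ratio of max minus min over baseline; more negative score means more quench and so TMEM16A activation or potentiation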
TMEM16A inh: inhibitors of mouse TMEM16A calcium-activated chloride channel; normalized B-score (activity score, 25-100; higher = stronger inhibition) at 10 µM; AID 588511; hit rate 1.2% among 310,000; HEK293 TMEM16A/YFP iodide influx fluorescence, ionomycin; Q8BHY3;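 active = ratio plate-corrected score three or more library SD toward inhibition, starting fluorescence score within five deviations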;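 also: score derived from kinetic fluorescence span divided by baseline fluorescence per well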
PHOSPHO1 inh: blocks human PHOSPHO1 phosphatase activity; Q8TCT1; recombinant PHOSPHO1, absorbance phosphatase assay; inhibition, % at 13.3 µM; hit rate 1.1% among 290,000; in the data active = inhibition above about 60%
CHT block: human CHT choline transport inhibition. hit rate 0.86% among 310,000. CHT-expressing cells, membrane potential dye, choline response; hits give low values. Q9GZV3. B-score at 10 µM. AID 488975;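 active = B-score over 3 SD under the library average, and starting fluorescence ratio not unusually high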;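 also: choline stimulus applied at its EC90 after an EC20 pre-addition; B-score computed on integrated fluorescence ratio after choline addition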
Target sequence (Q9GZV3 whole entry, looked up): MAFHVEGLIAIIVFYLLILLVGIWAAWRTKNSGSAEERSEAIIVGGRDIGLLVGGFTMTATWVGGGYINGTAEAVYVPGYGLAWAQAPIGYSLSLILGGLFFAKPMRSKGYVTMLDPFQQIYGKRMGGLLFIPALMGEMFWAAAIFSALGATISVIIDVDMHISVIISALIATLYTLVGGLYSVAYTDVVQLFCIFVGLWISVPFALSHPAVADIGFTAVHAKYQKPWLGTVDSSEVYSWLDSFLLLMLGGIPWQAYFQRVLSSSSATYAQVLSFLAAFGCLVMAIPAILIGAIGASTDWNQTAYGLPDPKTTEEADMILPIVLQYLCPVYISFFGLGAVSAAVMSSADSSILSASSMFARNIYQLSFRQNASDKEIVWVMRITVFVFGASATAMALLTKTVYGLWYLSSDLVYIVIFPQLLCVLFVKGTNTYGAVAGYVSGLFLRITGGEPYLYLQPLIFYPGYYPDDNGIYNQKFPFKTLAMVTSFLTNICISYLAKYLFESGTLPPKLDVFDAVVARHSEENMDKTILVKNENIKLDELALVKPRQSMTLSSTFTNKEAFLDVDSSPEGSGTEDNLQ
CHT allo act: allosterically activates the human high affinity choline transporter. Q9GZV3. hit rate 0.49% among 310,000. CHT-expressing cells, membrane potential dye, choline EC20; hits give high values; LV-AA mutant CHT in HEK293 cells. B-score at 10 µM;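 active = initial fluorescence not abnormally high and integrated response B-score, plate-corrected, over 3 SD above library mean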
HDAC3 inhib: blocks human histone deacetylase 3. recombinant HDAC3, fluorogenic peptide/trypsin coupled, fluorescence. inhibition, % at 8.3 µM. hit rate 0.15% among 320,000; in the data active = inhibition above about 26%, passing the limit was not always enough
CHT block conf: confirmation of human choline transporter CHT inhibitors | shares compounds with CHT block | CHT-expressing cells, choline membrane potential dye; LV-to-AA substituted CHT, HEK293 cells | CHT activity remaining % of control (hits give low values), % at 10 µM | hit rate 70% among 2,400;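 active = choline transporter activity left, mean of duplicates at 10 µM, below buffer-only control mean minus 3 SD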;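 also: depolarization triggered by choline at its EC90 following an EC20 pre-addition; 0% = hemicholinium-3 full block and 100% = buffer-only control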
HEK293 CHT ctr: activity in parental HEK293 cells lacking CHT | shares compounds with CHT block | membrane potential dye, choline response; active = decrease or increase beyond buffer ±3SD | membrane potential ratio readout (active if shifted either direction beyond buffer ±3SD; no single direction) at 10 µM | hit rate 4% among 2,400;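 also: parental cells lack the transporter so any hit is non-specific; ratio is peak minus trough fluorescence over baseline after EC90 choline challenge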
The depositor's hits bear a star; i = inactive; ? = inconclusive; . = not tested or not shown.

SMILES | ANO1 activ | TMEM16A inh | PHOSPHO1 inh | CHT block | CHT allo act | HDAC3 inhib | CHT block conf | HEK293 CHT ctr
Fc1ccc(NC(=S)Nc2ccc(F)c(Cl)c2)cc1Cl | -10.3* | 100* | 95.0* | -6.09* | i | ? | 36.5%* | i
CCCCn1c(N)c(N(CC)C(=O)c2ccncc2)c(=O)[nH]c1=O | i | . | . | . | . | -0.5 | . | .
CC(OC(=O)CNC(=O)c1ccc(Br)cc1)C(=O)NC1CCCCC1C (centres undefined) | i | . | . | . | . | -0.6 | . | .
CC(=O)c1ccccc1OCC(O)Cn1ccnc1 (centres undefined) | i | i | 25.7 | i | i | 1.4 | . | .
COc1ccccc1/C=C/CN1CCC(Oc2ccc(C(=O)N3CCCC3)cc2)CC1 | i | i | 41.4 | i | i | -0.3 | . | .
CCCCN1C(=O)C(O)(CC(=O)c2ccco2)c2cc(Br)ccc21 (centres undefined) | i | i | -6.2 | -5.64* | i | 10.8 | i | i
Cc1ccc(C)c(C(=O)O/N=C(\N)c2ccc(Br)cc2)c1 | i | i | -4.4 | i | i | -5.5 | . | .
Cc1[nH][nH]c(=O)c1C(c1ccc(-c2cccc(Cl)c2)o1)c1c(C)[nH][nH]c1=O | i | i | -88.6 | i | i | 12.6 | . | .
CC(C)[C@H]1CN(C)CCN1Cc1cn(C)nc1-c1cccc(Cl)c1 | i | i | 2.3 | i | i | . | . | .
CC1CCN(c2nc3nonc3nc2Nc2ccc(F)cc2)CC1 | i | i | 19.0 | -5.44* | i | 0.6 | i | i
Cc1ccc(Sc2ccc(CN3CCCC3)cc2[N+](=O)[O-])cc1 | i | i | 15.2 | i | i | -1.0 | . | .
Cc1ccc(C(=O)O)cc1N=Cc1cc(Br)cc(Br)c1O | i | i | 0.2 | -6.17* | i | -4.5 | 58.9%* | i
CCCCCc1cc(=O)oc2c(C(CCN3CCCC3)c3ccc(N(C)C)cc3)c(OC)cc(OC)c12 (centres undefined) | i | i | 26.5 | -6.27* | i | -3.1 | i | i
Cc1c(NC(=O)c2cccc(NC(=O)COc3cccc(Br)c3)c2)c(=O)n(-c2ccccc2)n1C | i | . | . | . | . | -2.2 | . | .
Cc1cc(C)cc(N2C(=O)CC(n3nc(C)cc3C)C2=O)c1 (centres undefined) | i | i | 13.8 | i | i | 9.4 | . | .
N#CCSc1nc2sccc2c(=O)n1-c1ccccc1 | i | i | 16.1 | -5.53* | i | 1.4 | i | i
O=[N+]([O-])c1cc(C(F)(F)F)ccc1NCCc1c[nH]c2ccccc12 | i | i | -16.4 | i | i | 10.3 | . | .
CC(C)(C)C(=O)NNC(=O)c1cc2sccc2s1 | i | i | 24.6 | -5.79* | i | 2.2 | i | i
CCc1cc(=O)oc2cc(C)cc(OCC(=O)NCCN3CCOCC3)c12 | i | i | 14.6 | i | i | -27.5 | . | .
CCN(CC(=O)NCc1cccs1)S(=O)(=O)c1ccccc1Cl | i | i | . | i | i | -5.2 | . | .
O=C(COc1ccccc1)Nc1nc(-c2ccc(S(=O)(=O)N3CCOCC3)cc2)cs1 | i | i | 11.4 | i | i | 2.2 | . | .
COc1ccc(N2CCN(CC(=O)Nc3c(C)cc(C)cc3C)CC2)cc1 | . | i | -0.2 | -6.08* | i | -1.2 | 52.8%* | i
CC(C)N1C(=O)c2ccccc2C1C(=O)NC1CCCCCC1 (centres undefined) | i | i | 23.6 | i | i | 1.3 | . | .
COc1cccc(C(C#N)N2CCOCC2)c1 (centres undefined) | i | i | 10.8 | i | i | -3.7 | . | .
Cc1cccc(-c2nc(CN3CCCC(C(=O)NC4CCCCC4)C3)c(C)o2)c1 (centres undefined) | i | 25* | 8.1 | -5.75* | i | 4.4 | i | i
SMILES | ANO1 activ | TMEM16A inh | PHOSPHO1 inh | CHT block | CHT allo act | HDAC3 inhib | CHT block conf | HEK293 CHT ctr
Cc1ccc(C(=O)C2=C(O)C(=O)N(c3ncccn3)C2c2ccccc2F)o1 (centres undefined) | i | i | -4.5 | i | i | 0.8 | . | .
CCCCNS(=O)(=O)c1ccc2nc(SCC(=O)c3ccccc3OC)[nH]c2c1 | i | i | 50.1 | -9.72* | i | -2.1 | 49.7%* | i
O=C1c2ccccc2C(=O)N1CCCCSc1nnc2c(Cl)cc(Cl)cn12 | i | i | 11.6 | -5.39* | i | -3.0 | i | i
CCN(CC(=O)NCc1cccs1)S(=O)(=O)c1ccc(C(C)C)cc1 | i | i | 5.5 | -5* | i | 8.1 | 59.6%* | i
O=[N+]([O-])c1ccc(O)c(CSc2nnnn2-c2ccccc2)c1 | i | 100* | 8.8 | -6.12* | i | -6.6 | 29.9%* | i
COc1cc(C)ccc1OCC(=O)OCC(=O)c1[nH]c(C)c(C(C)=O)c1C | i | . | . | . | . | 1.4 | . | .
NC(=O)c1c(NC(=O)C2CC=CCC2C(=O)O)sc2c1CCCCC2 (centres undefined) | i | i | . | i | i | 3.4 | . | .
CC(C)c1cc(O)c(-c2ccccc2)c(=O)n1-c1ccc(Cl)cc1 | i | i | -12.2 | -5.01* | i | 0.2 | i | i
CC(C)=CCN1CCN(Cc2cn(C(C)C)c3ccccc23)CC1CCO (centres undefined) | i | i | -11.0 | -4.98* | i | -9.8 | 39.8%* | i
CCn1c(C)[n+](CCCS(=O)(=O)[O-])c2cc(Cl)c(Cl)cc21 | i | i | -66.8 | i | i | 0.9 | . | .
COc1ccc(C2CC(=O)c3sc(N)nc3C2)cc1 (centres undefined) | i | i | 15.2 | i | i | 7.0 | . | .
CC(C)(C)CC(C)(C)NCC(O)COc1c(F)cc(Br)cc1F (centres undefined) | i | i | 17.9 | -5.53* | i | 5.6 | 60.1%* | -9.05*
COc1ccc(C(=O)C[n+]2ccc3c(c2)nc(-c2ccc(OC)cc2OC)n3C)cc1 | i | i | 32.5 | i | i | -10.6 | . | .
CCOC(=O)C1(Cc2ccc(OC)cc2)CCN(C(=O)c2csc(C)n2)CC1 | i | i | 32.5 | i | i | 11.9 | . | .

Bioassay records deposited in PubChem by several laboratories.
